Source: PubChem BioAssay AID1159580 (chemical genetic matrix, 2015)
Hit rate of the full screen: of about 5,500 compounds, about 2,000 (36%) were called active. Inconclusive results (about 18%) are left out. Cut-off read from the data, not from the text of the source: active = normalized growth mostly below about 0.91 (no sharp cut-off); inconclusive = no clear call, values can overlap the other calls; inactive = mostly above about 0.92. The list shows a part of the results.

Test: chemical genetic growth profiling, strain panel (AID 1159580);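 note: tested at 20 µM; growth read once vehicle control cultures reached saturation at 30 °C; 1 = growth at the plate median or of vehicle wells; lower values mean less growth of the strain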
Conditions: S. cerevisiae deletion strains, growth OD
[1] = locus YAR019C, strain CDC15, hits give low values
[2] = locus YBL105C, strain PKC1, hits give low values
[3] = locus YBR135W, strain CKS1, hits give low values
[4] = locus YBR136W, strain MEC1, hits give low values
[5] = locus YBR160W, strain CDC28, hits give low values
[6] = locus YDL017W, strain CDC7, hits give low values
[7] = locus YDL028C, strain MPS1, hits give low values
[8] = locus YDL101C, strain DUN1, hits give low values
[9] = locus YDL108W, strain KIN28, hits give low values
[10] = locus YDL132W, strain cdc53, hits give low values
[11] = locus YDL214C, strain PRR2, hits give low values
[12] = locus YDR052C, strain DBF4, hits give low values
[13] = locus YDR054C, strain cdc34, hits give low values
[14] = locus YDR226W, strain ADK1, hits give low values
[15] = locus YDR477W, strain SNF1, hits give low values
[16] = locus YER123W, strain YCK3, hits give low values
[17] = locus YER133W, strain GLC7, hits give low values
[18] = locus YFL009W, strain cdc4, hits give low values
[19] = locus YFL029C, strain CAK1, hits give low values
[20] = locus YFR003C, strain YPI1, hits give low values
[21] = locus YFR019W, strain FAB1, hits give low values
[22] = locus YFR028C, strain CDC14, hits give low values
[23] = locus YGR040W, strain KSS1, hits give low values
[24] = locus YGR052W, strain FMP48, hits give low values
[25] = locus YGR092W, strain DBF2, hits give low values
[26] = locus YHR030C, strain SLT2, hits give low values
[27] = locus YHR079C, strain IRE1, hits give low values
[28] = locus YHR082C, strain KSP1, hits give low values
[29] = locus YHR205W, strain SCH9, hits give low values
[30] = locus YIL147C, strain SLN1, hits give low values
[31] = locus YJL095W, strain BCK1, hits give low values
[32] = locus YJL157C, strain FAR1, hits give low values
[33] = locus YJR016C, strain ILV3, hits give low values
[34] = locus YJR066W, strain TOR1 (second series), hits give low values
[35] = locus YJR066W, strain TOR1, hits give low values
[36] = locus YKL048C, strain ELM1, hits give low values
[37] = locus YKL067W, strain YNK1, hits give low values
[38] = locus YKL101W, strain HSL1, hits give low values
[39] = locus YKL193C, strain SDS22, hits give low values
[40] = locus YKL203C, strain TOR2, hits give low values
[41] = locus YLR113W, strain HOG1, hits give low values
[42] = locus YLR133W, strain CKI1, hits give low values
[43] = locus YLR403W, strain SFP1, hits give low values
[44] = locus YML070W, strain DAK1, hits give low values
[45] = locus YMR001C, strain CDC5, hits give low values
[46] = locus YMR205C, strain PFK2 (second series), hits give low values
[47] = locus YMR277W, strain FCP1, hits give low values
[48] = locus YNL006W, strain LST8, hits give low values
[49] = locus YNL020C, strain ARK1, hits give low values
[50] = locus YNL161W, strain CBK1, hits give low values
[51] = locus YNL183C, strain NPR1, hits give low values
[52] = locus YNL207W, strain RIO2, hits give low values
[53] = locus YNL222W, strain SSU72, hits give low values
[54] = locus YNL307C, strain MCK1 (second series), hits give low values
[55] = locus YOL078W, strain AVO1, hits give low values
[56] = locus YOL136C, strain PFK27, hits give low values
[57] = locus YOR061W, strain CKA2, hits give low values
[58] = locus YOR119C, strain RIO1, hits give low values
[59] = locus YOR231W, strain MKK1, hits give low values
[60] = locus YOR329C, strain SCD5, hits give low values
[61] = locus YPL031C, strain PHO85, hits give low values
[62] = locus YPL153C, strain RAD53, hits give low values
[63] = locus YPL204W, strain HRR25, hits give low values
[64] = locus YPL209C, strain IPL1, hits give low values
[65] = locus YPL256C, strain CLN2, hits give low values
[66] = locus YPR025C, strain CCL1, hits give low values
[67] = locus YPR106W, strain ISR1, hits give low values
[68] = locus YPR111W, strain DBF20, hits give low values
[69] = strain NNK1, hits give low values
[70] = strain TSCII, hits give low values
[71] = locus YAL013W, strain DEP1, hits give low values
[72] = locus YBR229C, strain ROT2, hits give low values
[73] = locus YDR150W, strain NUM1, hits give low values
[74] = locus YEL061C, strain CIN8, hits give low values
[75] = locus YGR078C, strain PAC10, hits give low values
[76] = locus YGR229C, strain SMI1, hits give low values
[77] = locus YHR087W, strain rtc3, hits give low values
[78] = locus YJR043C, strain POL32, hits give low values
[79] = locus YJR075W, strain HOC1, hits give low values
[80] = locus YLR039C, strain RIC1, hits give low values
[81] = locus YLR058C, strain SHM2 (second series), hits give low values
[82] = locus YLR085C, strain ARP6, hits give low values
[83] = locus YLR262C, strain YPT6, hits give low values
[84] = locus YML094W, strain GIM5, hits give low values
[85] = locus YMR219W, strain ESC1, hits give low values
[86] = locus YMR263W, strain SAP30, hits give low values
[87] = locus YNL153C, strain GIM3, hits give low values
[88] = locus YNL298W, strain CLA4 (second series), hits give low values
[89] = locus YNL322C, strain KRE1, hits give low values
[90] = locus YNR030W, strain Alg12, hits give low values
[91] = locus YOL006C, strain TOP1, hits give low values
[92] = locus YPL055C, strain LGE1, hits give low values
[93] = locus YPL241C, strain CIN2, hits give low values
[94] = locus YPR135W, strain CTF4, hits give low values
[95] = locus YJL128C, strain PBS2, hits give low values

Measured: normalized growth

Cc1ccc(NS(=O)(=O)c2ccc(Cl)cc2)c(N=Cc2cc(Cl)cc(Cl)c2O)c1
active: [11] 0.277 | [15] 0.252 | [16] 0.169 | [17] 0.269 | [21] 0.342 | [23] 0.323 | [24] 0.219 | [25] 0.137 | [26] 0.118 | [27] 0.151 | [28] 0.147 | [29] 0.154 | [31] 0.15 | [32] 0.162 | [34] 0.363 | [35] 0.144 | [36] 0.336 | [37] 0.257 | [38] 0.291 | [40] 0.273 | [41] 0.3 | [42] 0.198 | [43] 0.118 | [44] 0.203 | [46] 0.289 | [49] 0.17 | [51] 0.208 | [54] 0.145 | [56] 0.193 | [57] 0.196 | [58] 0.303 | [59] 0.203 | [61] 0.231 | [62] 0.234 | [63] 0.211 | [65] 0.255 | [69] 0.776
inactive: [1] 0.952 | [2] 0.965 | [3] 0.955 | [4] 0.961 | [5] 0.961 | [6] 0.958 | [7] 0.96 | [8] 0.968 | [9] 0.954 | [10] 0.962 | [12] 0.961 | [13] 0.929 | [14] 0.958 | [18] 0.945 | [19] 0.95 | [20] 0.948 | [22] 0.965 | [30] 0.949 | [33] 0.967 | [39] 0.968 | [45] 0.971 | [47] 0.936 | [48] 0.946 | [50] 0.951 | [52] 0.949 | [53] 0.963 | [55] 0.962 | [60] 0.96 | [64] 0.958 | [66] 0.959 | [67] 0.959 | [68] 0.943 | [70] 0.959

Cc1ccc(NS(C)(=O)=O)cc1N=Cc1ccc(Cl)c(Cl)c1
inactive: [71] 0.989 | [72] 1 | [8] 0.965 | [73] 0.879 | [74] 1.02 | [75] 0.996 | [76] 1 | [26] 0.891 | [77] 1.03 | locus YJL187C, strain SWE1, hits give low values 1.01 | [78] 0.989 | [79] 0.965 | locus YKL190W, strain CNB1, hits give low values 0.999 | [80] 0.984 | [81] 1.02 | [82] 1.01 | [83] 0.951 | [84] 0.994 | [85] 1.01 | [86] 0.988 | locus YNL128W, strain TEP1, hits give low values 0.976 | [87] 0.986 | [88] 0.866 | [89] 1 | [90] 0.983 | [91] 0.959 | [92] 0.991 | [93] 0.993 | [94] 0.706

Cc1ccc(NC(=O)c2c(F)cccc2Cl)c(C(=O)Nc2ccc(F)cc2)c1
inactive: [71] 0.993 | [72] 0.998 | [8] 1.02 | [73] 1.02 | [74] 0.987 | [75] 1.02 | [76] 1.01 | [26] 1.06 | [77] 0.976 | [78] 1.02 | [79] 1.01 | [80] 0.868 | [81] 0.995 | [82] 1.03 | [83] 0.933 | [84] 1.01 | [85] 1 | [86] 1 | locus YMR307W, strain GAS1, hits give low values 1.1 | [87] 1.03 | [88] 1.02 | [89] 0.997 | [90] 1 | [91] 1.02 | [92] 0.952 | [93] 1.03 | [94] 1.05

Cc1ccc(NC(=O)c2ccccc2N=Cc2cc(Cl)cc(Cl)c2O)c(N=Cc2cc(Cl)cc(Cl)c2O)c1
inactive: [1] 0.926 | [2] 0.926 | [3] 0.921 | [4] 0.927 | [5] 0.934 | [6] 0.927 | [7] 0.927 | [8] 0.962 | [9] 0.925 | [10] 0.937 | [12] 0.93 | [13] 0.911 | [14] 0.925 | [18] 0.93 | [19] 0.909 | [20] 0.913 | [22] 0.933 | [30] 0.914 | [95] 0.885 | [33] 0.934 | [39] 0.924 | [45] 0.925 | [47] 0.935 | [48] 0.931 | [50] 0.906 | [52] 0.922 | [53] 0.929 | [55] 0.928 | [60] 0.913 | [64] 0.929 | [66] 0.928 | [67] 0.936 | [68] 0.916 | [69] 0.91 | [70] 0.922
active: [11] 0.459 | [15] 0.284 | [16] 0.252 | [17] 0.365 | [21] 0.598 | [23] 0.377 | [24] 0.363 | [25] 0.123 | [26] 0.213 | [27] 0.201 | [28] 0.293 | [29] 0.166 | [31] 0.218 | [32] 0.272 | [34] 0.51 | [35] 0.237 | [36] 0.422 | [37] 0.359 | [38] 0.387 | [40] 0.37 | [41] 0.247 | [42] 0.28 | [43] 0.131 | [44] 0.32 | [46] 0.348 | [49] 0.198 | [51] 0.254 | [54] 0.188 | [56] 0.25 | [57] 0.197 | [58] 0.39 | [59] 0.255 | [61] 0.291 | [62] 0.324 | [63] 0.313 | [65] 0.294

CC(=O)Nc1ccc(S(=O)(=O)Nc2ccccc2Oc2ccc(Cl)cc2Cl)cc1
inactive: [1] 0.998 | [2] 0.996 | [3] 0.993 | [4] 0.993 | [5] 0.996 | [6] 0.997 | [7] 0.995 | [8] 1 | [9] 0.999 | [10] 0.995 | [11] 0.984 | [12] 0.993 | [13] 0.986 | [14] 1 | [15] 0.983 | [16] 1.02 | [17] 0.991 | [18] 0.993 | [19] 0.985 | [20] 0.999 | [21] 0.993 | [22] 0.993 | [23] 0.986 | [24] 1.09 | [25] 1 | [26] 1 | [27] 1.01 | [28] 1.04 | [29] 0.987 | [30] 0.992 | [31] 1.03 | [95] 0.965 | [32] 0.992 | [33] 0.996 | [34] 0.97 | [35] 1.01 | [36] 0.986 | [37] 0.985 | [38] 0.98 | [39] 0.994 | [40] 1.04 | [41] 0.959 | [42] 0.98 | [43] 0.995 | [44] 1.01 | [45] 0.999 | [46] 0.99 | [47] 0.995 | [48] 0.999 | [49] 0.992 | [50] 0.995 | [51] 1.01 | [52] 0.995 | [53] 0.995 | [54] 1.01 | [55] 0.995 | [56] 1 | [57] 0.98 | [58] 0.994 | [59] 0.994 | [60] 0.999 | [61] 0.995 | [62] 0.994 | [63] 0.996 | [64] 0.998 | [65] 0.929 | [66] 0.996 | [67] 0.998 | [68] 0.99 | [69] 0.994 | [70] 0.999
